COUP-TFII inh – NR2F2 transcriptional activity inhibitors, primary screen, cell-based, luciferase reporter, HEK293T, luminescence; inhibition, % at 8.6 µM; HEK293T NGFI-A luciferase reporter; COUP transcription factor 2 (Homo sapiens), P24468; 0.7% of 370,000 active;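 active means inhibition above a per-plate cutoff, mean inhibition of test wells between control levels plus 3 SD, cut at about 38% in these data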;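 further: cells cotransfected with COUP-TFII expression vector driving the NGFI-A reporter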
Target sequence (P24468 whole entry, looked up): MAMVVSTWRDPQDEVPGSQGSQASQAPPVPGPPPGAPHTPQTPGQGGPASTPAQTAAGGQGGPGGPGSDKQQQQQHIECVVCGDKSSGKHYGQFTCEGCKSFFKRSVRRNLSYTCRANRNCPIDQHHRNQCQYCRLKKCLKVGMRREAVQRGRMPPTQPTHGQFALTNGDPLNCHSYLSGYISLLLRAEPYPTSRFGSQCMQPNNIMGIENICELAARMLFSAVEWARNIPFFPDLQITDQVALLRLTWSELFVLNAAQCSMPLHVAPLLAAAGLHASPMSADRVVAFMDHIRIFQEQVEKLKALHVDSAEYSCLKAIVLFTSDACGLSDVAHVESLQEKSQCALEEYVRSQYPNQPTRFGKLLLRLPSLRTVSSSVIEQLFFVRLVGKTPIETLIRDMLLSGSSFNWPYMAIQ
NCOA2 inhibitor – inhibition of GAL4-SRC2 driven luciferase reporter, primary screen, SRC2 inhibitor project, cell-based, luminescence; Nuclear receptor coactivator 2 (Homo sapiens), Q15596; HEK293 GAL4-SRC2 luciferase reporter; inhibition, % at 9 µM; 0.17% of 370,000 active;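 active means inhibition above the mean inhibition of all tested compounds plus 3 SD, set per campaign, cut at about 52% in these data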
SRC3 inh – SRC3 coactivator transcriptional activity inhibitors, primary screen, cell-based, luminescence; Nuclear receptor coactivator 3 (Homo sapiens), Q9Y6Q9; HEK293 GAL4-SRC3 luciferase reporter; inhibition, % at 3.6 µM; 0.17% of 360,000 active; AID 588352, 2011;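 active means inhibition above a per-campaign cutoff, the mean of all compounds plus 3 SD, cut at about 60% in these data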;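 further: higher means less SRC3-driven luciferase light from the GAL4 reporter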
SRC1 inh – SRC1 coactivator transcriptional activity inhibitors, primary screen, cell-based, luminescence. HEK293 GAL4-SRC1 luciferase reporter. 0.12% of 360,000 active. Nuclear receptor coactivator 1 (Homo sapiens), Q15788. inhibition, % at 3.6 µM. AID 588354, 2011;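 active means inhibition above the campaign mean plus 3 SD, with each screening campaign given its own cutoff, cut at about 60% in these data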
Gli-Sufu block – Gli-Sufu pathway antagonists, primary screen, luciferase luminescence, Sufu-KO-LIGHT cells, uHTS; 0.74% of 340,000 active; Sufu-KO-LIGHT fibroblasts, Gli luciferase reporter luminescence; AID 588413, 2011; inhibition, % at 5 µM;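 active means inhibition above about 55%, limit read from the data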
LRH-1 inv ag – LRH-1 (NR5A2) inverse agonists, primary screen, cell-based, luminescence, HEK293T, StAR-luciferase reporter | Nuclear receptor subfamily 5 group A member 2 (Homo sapiens), O00482 | LRH-1 transfected, 24 h | inhibition, % at 3.6 µM | 0.13% of 360,000 active | AID 602396, 2012;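 active means inhibition above the mean inhibition of all tested compounds plus 3 SD, cut at about 73% in these data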
Gal4-VP16 ctr – Gal4-VP16 luciferase reporter inhibitors, counter-screen for COUP-TFII antagonist project, cell-based, luminescence, HEK293. inhibition, % at 8.5 µM. 25% of 2,500 active. shares compounds with COUP-TFII inh; in the data active means inhibition above about 13%
COUP-TFII conf – NR2F2 transcriptional activity inhibitors, confirmation, cell-based, luciferase reporter, HEK293, triplicate | shares compounds with COUP-TFII inh | HEK293 NGFI-A luciferase reporter, luminescence | inhibition, % at 8.5 µM | 45% of 2,500 active;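 active means mean inhibition over three repeats above a set limit taken from the earlier primary screen, cut at about 38% in these data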
Each line names hits and unclear results; the compound was inactive in the other large screens (follow-up assays come after a bar, where shown). The list is not random: actives were taken first. Their share in the collection is about 1.3%.

CN(C)c1cccc(NC2=CC(=[N+]3CCOCC3)CC(C)(C)C2)c1	none
CCOc1ccc(-c2cc(CCCC(=O)NCc3ccc(C)cc3)no2)cc1	COUP-TFII inh 44, NCOA2 inhibitor 65 | Gal4-VP16 ctr 32 | COUP-TFII conf inactive
CCN(CC)S(=O)(=O)c1cc(C(=O)Nc2ccncc2)ccc1Cl	COUP-TFII inh 64 | Gal4-VP16 ctr inactive | COUP-TFII conf inactive
COC(=O)CCC(=O)Nc1sc(C)c(C)c1C(N)=O	none
CC(=O)c1cc(-c2ccc3[nH]ccc3c2)c(=O)n2c1CCC2	none (no result: SRC3 inh, SRC1 inh, Gli-Sufu block, LRH-1 inv ag)
COc1cc(C(=O)Oc2cccc(Nc3ncnc4ccccc34)c2)cc(OC)c1OC	COUP-TFII inh 60.5 | Gal4-VP16 ctr inactive | COUP-TFII conf 48.7
COc1ccc(CN2CCN(Cc3ccc4ccccc4c3)CC2)cc1OC	COUP-TFII inh 41 | Gal4-VP16 ctr inactive | COUP-TFII conf inactive
CC(C)(C)OC(=O)NCc1cc(F)ccc1/C=C/S(=O)(=O)NC1CCCC1	none (no result: SRC3 inh, SRC1 inh, Gli-Sufu block, LRH-1 inv ag)
CCCN(CC1CC1)C(=O)c1ccc(CNC(=O)c2cccc(Br)c2)cc1	none (no result: SRC3 inh, SRC1 inh, Gli-Sufu block, LRH-1 inv ag)
CC[C@@H]1CCC[C@@H](O)[C@@H](C)C(=O)O[C@H](C)[C@@H](C)C/C=C(C)/C(OC)=C\C(=O)N(C)C([C@@H](C)CC)C(=O)N(C)[C@@H](C(C)C)C(=O)N(C)[C@@H](COC)C(=O)N2CCC[C@H]2C(=O)N(C)[C@@H](C(C)C)C(=O)N2CCC[C@H]2C(=O)O1 (stereo partly specified)	COUP-TFII inh 82.8, SRC3 inh 84.4, SRC1 inh 77.5, LRH-1 inv ag 97.8 (no result: Gli-Sufu block) | Gal4-VP16 ctr 13.8 | COUP-TFII conf 82.0
CCOC(=O)[C@@]12CN(C(=O)OC(C)(C)C)CC=C1N(Cc1ccc(OC)cc1)C(=O)[C@H]2CC(=O)N1CCC(c2ccccc2)CC1	none (no result: SRC3 inh, SRC1 inh, Gli-Sufu block, LRH-1 inv ag)
Cn1c2ccccc2c(=O)c2cc(C#CC3(O)CCCCC3)ccc21	COUP-TFII inh 44.8 | Gal4-VP16 ctr inactive | COUP-TFII conf 37.7
Cc1ccc(NC(=O)c2ccccc2NS(=O)(=O)c2ccc(F)cc2)cc1S(=O)(=O)N1CCCCC1	COUP-TFII inh 38 | Gal4-VP16 ctr inactive | COUP-TFII conf inactive
CCOc1ccc(S(=O)(=O)N(C)c2ccc(OCC(=O)NCc3cccnc3)cc2)cc1	none
CCOc1ccc(-n2c(COc3ccc(C)cc3)nnc2SCC(=O)c2ccc3ccccc3c2)cc1	none (no result: SRC3 inh, SRC1 inh, Gli-Sufu block, LRH-1 inv ag)
CCN(CC)S(=O)(=O)c1cc(NC(=O)CCCOc2ccc(C(C)=O)cc2)ccc1C	COUP-TFII inh 42.4 | Gal4-VP16 ctr inactive | COUP-TFII conf inactive
Cc1onc(-c2ccccc2Cl)c1C(=O)Nc1cccc2cccnc12	COUP-TFII inh 43 | Gal4-VP16 ctr inactive | COUP-TFII conf inactive
CCOc1ccc(NC(=O)c2ccc(CN3CCc4ccccc4C3)cc2)cc1	COUP-TFII inh 48 | Gal4-VP16 ctr inactive | COUP-TFII conf 41
Cc1ccc(C(=O)ONc2ccc(N=NC(=O)c3ccccc3O)cc2)cc1	none
Cc1sc2ncnc(NCc3ccco3)c2c1C	none
COc1ccccc1CCc1nnc(CCC(=O)N(C)Cc2cccc3cnccc23)o1	none
CCOC(=O)c1c(-c2ccccc2)csc1NC(=O)CSc1nc(N)cc(N)n1	COUP-TFII inh 60.6 | Gal4-VP16 ctr inactive | COUP-TFII conf inactive
COc1ccc(N(CC(=O)NCCC2=CCCCC2)S(=O)(=O)c2ccccc2)cc1OC	none
COCCNC(=S)N(C)[C@H]1C[C@H]2c3[nH]c4c(-c5ccc6c(c5)OCO6)cccc4c3CCN2C[C@H]1[C@H](C)O	none (no result: SRC3 inh, SRC1 inh, Gli-Sufu block, LRH-1 inv ag)
NC(=O)c1ccc(NC(=O)c2ccc(CN3CCOCC3)cc2)cc1	none
O=C(NCCN1CCC(Cc2ccccc2)CC1)C1CCCN(S(=O)(=O)c2cccs2)C1 (stereo unspecified)	COUP-TFII inh 47 (no result: SRC3 inh, SRC1 inh, Gli-Sufu block, LRH-1 inv ag) | Gal4-VP16 ctr inactive | COUP-TFII conf inactive
COc1ccc(-n2c(SCC(=O)NCC3CCCO3)nnc2-c2ccncc2)cc1 (stereo unspecified)	none (no result: SRC3 inh, SRC1 inh, Gli-Sufu block, LRH-1 inv ag)
Cc1cc(C(=O)CSc2ccc(F)cc2)cc(C)c1OC(=S)N(C)C	COUP-TFII inh 73, SRC1 inh 63 | Gal4-VP16 ctr 57 | COUP-TFII conf 85
CCCCCCn1ccc(=N)cc1	COUP-TFII inh 76 | Gal4-VP16 ctr inactive | COUP-TFII conf 50
Cc1cc(CSc2ccccc2)ccc1NC(=O)c1ccc(CN2CCOCC2)cc1	COUP-TFII inh 63.3 | Gal4-VP16 ctr inactive | COUP-TFII conf 60.5
S=c1nc(C2COc3ccccc3O2)[nH][nH]1 (stereo unspecified)	none
CC(=O)N1CCSc2ccc(S(=O)(=O)Nc3cccc(C)c3)cc21	COUP-TFII inh 37 | Gal4-VP16 ctr inactive | COUP-TFII conf inactive
CC(Oc1ccc(Cl)cc1Cl)c1nc(-c2ccc(NC(=O)c3ccncc3)cc2)no1 (stereo unspecified)	COUP-TFII inh 80 | Gal4-VP16 ctr inactive | COUP-TFII conf inactive
O=C(OCCC12CC3CC(CC(C3)C1)C2)c1ccc(NCc2cc(O)ccc2O)cc1	COUP-TFII inh 90, NCOA2 inhibitor 94, SRC3 inh 74, Gli-Sufu block 82 | Gal4-VP16 ctr 78 | COUP-TFII conf 101
Cc1ccc(/C=C2\SC(=S)N(CCCC(=O)Nc3ccccn3)C2=O)cc1	COUP-TFII inh 81.0, NCOA2 inhibitor 89.3 | Gal4-VP16 ctr 40.1 | COUP-TFII conf inactive
N#Cc1ccccc1COc1ccc(/C=C/C(=O)O)cc1	COUP-TFII inh 68.2, NCOA2 inhibitor 69.1 | Gal4-VP16 ctr 62.9 | COUP-TFII conf 50.6
Cc1ccnc(Nc2nc(-c3sc(C)nc3C)cs2)c1	COUP-TFII inh 70 | Gal4-VP16 ctr inactive | COUP-TFII conf 44
CN1[C@H](Cc2ccccc2)COc2cc(N3CCCC3)ccc2S1(=O)=O	COUP-TFII inh 55 (no result: SRC3 inh, SRC1 inh, Gli-Sufu block, LRH-1 inv ag) | Gal4-VP16 ctr inactive | COUP-TFII conf inactive
COc1ccc(C2CC(=O)C(c3cccc(Cl)c3)=CN2Cc2ccccc2)cc1 (stereo unspecified)	none (no result: SRC3 inh, SRC1 inh, Gli-Sufu block, LRH-1 inv ag)
CN1CCN(c2ccc(-c3csc(N4CCC(C(N)=O)CC4)n3)cc2)CC1	none (no result: NCOA2 inhibitor, SRC3 inh, SRC1 inh, Gli-Sufu block, LRH-1 inv ag)
O=S(=O)(c1cc(C(F)(F)F)ccc1Cl)N1CCCCCC1	none

Assay outcomes as filed in PubChem.
